Entries with a potency or affinity are not part of this list. A number with no mark means an inactive call. No rule for the calls is given here.
Test: mammalian cell viability reduction – secondary assay, cytotoxicity control for West Nile virus antiviral project, dose response (AID 1650)
Details: Mammalian host cell viability, cytotoxicity counter-screen; series mostly up to 10 µM; viability: at the top concentration

Compound	viability
Cc1ccc(-c2cc(C(=O)N(C)Cc3cnn(C)c3C)c3cc(Br)ccc3n2)cc1	90.5%
CCN1CCN(c2ccc(S(=O)(=O)N3CCCCC3)cc2NC(=O)Cc2c(Cl)cccc2Cl)CC1	78.9%
CCN(CC)S(=O)(=O)c1ccc(NC(=O)Cn2cnc3ccccc3c2=O)cc1	92.4%
COc1ccc(C2c3c(ncn(CCCO)c3=N)Oc3ccc4ccccc4c32)cc1OC (configuration not stated)	86% [at 20 µM]
CCN(CC)S(=O)(=O)c1ccc2c(c1)c(=O)c(C(=O)NCCOC)cn2C	83.3%
C/C(=N\OC(=O)c1ccc(F)cc1)c1nccs1	92.5% [at 20 µM]
CCOC(=O)N1CCC(N2C(=O)c3ccccc3C2Nc2cc(C)cc(C)c2)CC1 (configuration not stated)	84.1% [at 20 µM]

Source: PubChem BioAssay AID1650 (Southern Research Specialized Biocontainment Screening …, 2009)
